TWEAK Fn14 block: inhibitors of TWEAK-Fn14 interaction signaling; inhibition, % at 10 µM; hit rate 2% among 360,000; TWEAK-stimulated Fn14 reporter cells, luciferase luminescence, 8 h; in the data active means inhibition above about 50%
HSF1 inh: HSF1 inhibition; activity change, negative = inhibition, % at 7.5 µM (by protocol); hit rate 0.77% among 300,000; NIH3T3-HGL HSE-luciferase, MG132-induced, luminescence 8 h; stronger effect = lower value;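 active means more than half of replicate wells show activity change below -50%, luminescence cut by over half; inconclusive means some wells, but at most half, below -50%; inactive means no replicate well below -50%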;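 further: luciferase reports HSF-1 transcriptional activity via heat shock element; 0% = median of DMSO wells and -100% = zero luminescence signal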
TROY NFkB inh: inhibitors of TROY-dependent NF-kB signaling; Q293 LMP1-TROYcd NF-kB luciferase reporter, 4 h; inhibition, % at 10 µM; hit rate 0.98% among 360,000; AID 1347056;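 active means compounds whose plate-normalised and pattern-corrected inhibition of the luciferase reporter signal at the single screening dose is 50% or more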
HSF-1 act: increases HSF-1 driven luciferase reporter signal. activation, % at 9 µM. NIH3T3-HGL HSF-1 luciferase reporter, MG132, 8 h; 100% = twice DMSO control signal. AID 504408. hit rate 1.7% among 300,000;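 active means mean replicate activation of at least 50% with a set share of replicates each reaching 50%; inconclusive means only one of those two conditions met; inactive means mean below 50% and too few replicates reaching it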;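 further: 0% = median of the neutral control wells and 100% = twice that signal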
LGR2 inh: Drosophila LGR2 receptor signaling inhibition | inhibition, % at 9.99 µM | HEK293 LGR2, CRE-luciferase, bursicon-stimulated, 4 h | hit rate 0.35% among 380,000;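 active means drop in luminescence signal, shown as inhibition above about 50% in the replicate tests, limit read from the data, passing the limit was not always enough; inconclusive means probably only some replicates passing the limit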;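 further: agonist challenge used bursicon conditioned medium at about half maximal strength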
LMP1 NFkB inh: inhibitors of Epstein-Barr LMP1-induced NF-kappaB reporter; LMP1-induced NF-kappaB luciferase reporter cells, luminescence; hit rate 0.69% among 350,000; inhibition, % at 12.5 µM; in the data active means inhibition above about 41%; inconclusive means no clear call, values can overlap the other calls;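 further: 0% = neutral control wells and 100% = reference inhibitor control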
Starred values were filed as active, the others as inactive; ? = inconclusive; . = no result shown. The list is not random: actives were taken first. Their share in the collection is about 3.6%.

SMILES	TWEAK Fn14 block	HSF1 inh	TROY NFkB inh	HSF-1 act	LGR2 inh	LMP1 NFkB inh
C[C@H]1CCCCO[C@H](CN(C)C(=O)CCC(F)(F)F)[C@@H](C)CN([C@@H](C)CO)C(=O)c2cc(NS(=O)(=O)c3cccs3)ccc2O1	.	.	.	.	-32	.
CCOc1cc(C(c2c(C)[nH][nH]c2=O)c2c(C)[nH][nH]c2=O)ccc1OC(=O)c1cccc([N+](=O)[O-])c1	3	5	-12	-5	.	2
COc1cc(C2c3c(oc4ccccc4c3=O)C(=O)N2Cc2ccco2)ccc1O (stereo unspecified)	-10	-4	17	-6	.	-2
CC(C)(C)NC(=O)c1ccc2c3c(cccc13)CC2	6	48	-24	101*	-3	-4
C=CCNc1ccc(N2C(=O)CCCC2=O)cc1[N+](=O)[O-]	74*	5	13	2	4	8
O=C(CSc1nnc(-c2cccnc2)s1)Nc1ccnc2ccccc12	61*	-5	32	4	9	21
Cc1ccsc1/C=C1\CCc2ccccc2C1=O	82*	-8	35	-14	.	17
CC1OC(Nc2cccc3ccccc23)C(O)C(O)C1O (stereo unspecified)	92*	-96*	28	-96	.	-1
CC(OC(=O)CN1C(=O)NC2(CCCC2)C1=O)C(=O)c1ccccc1 (stereo unspecified)	-9	-70*	-2	-76	2	1
CC(=O)c1c(C)[nH]c(C(=O)Nc2nc(-c3ccc(Cl)cc3)cs2)c1C	68*	9	58*	39	2	23
Oc1c(-c2cc(-c3ccco3)[nH]n2)ccc2ccccc12	10	30	-63	26	.	-78
O=C(NCCCCCCNC(=O)OCc1ccccc1)OCc1ccccc1	4	.	-7	.	-7	-2
Cc1cccc(-c2cc(C(=O)Nc3ccncc3)c3ccccc3n2)c1	-15	50	17	63*	-38	-7
CCn1c(CSCc2ccc(C)cc2)n[nH]c1=S	0	1	-3	-9	.	2
CC(=O)N1CC[C@@H]2[C@@H](CO)Nc3ccc(C#Cc4ccccc4F)cc3[C@@H]21	.	.	.	.	13	.
CCN(CC)S(=O)(=O)c1ccc(C)c(NC(=S)Nc2cccc(S(=O)(=O)N3CCCCCC3)c2)c1	-10	21	12	56*	11	7
S=C1SCN(Cc2cccnc2)CN1Cc1cccnc1	-1	-86*	-11	-90	19	20
CC(C)CNC(=O)Cn1c(=O)c2c(ncn2CC(C)C)n(Cc2ccccc2)c1=O	6	7	4	1	7	-11
Cc1[nH]c2ccccc2c1/C=N\NC(=O)c1ccccc1Cl	-10	.	-4	.	-6	-12
S=C(NCc1ccco1)N1CCN(C(c2ccccc2)c2ccccc2)CC1	11	36	-3	58*	3	-44
CCc1ccc(-c2nc(-c3ccncc3)no2)cc1	76*	.	34	.	.	16
COc1ccc(C2=NN(C(C#N)c3ccc(OC)cc3)C(c3ccccc3)C2)cc1 (stereo unspecified)	0	42	-67	64*	-30	-12
CC1C=Cc2ccccc2N1C(=O)c1ccccc1 (stereo unspecified)	4	-63*	-3	-70	5	-10
COc1ccc2c3c([nH]c2c1)[C@@H](CO)N(C)CC31CCN(C(=O)C2CC2)CC1	.	.	.	.	-23	.
COc1c(N2CCN(C(=S)NC3CC4CCC3C4)C(C)C2)c(F)cc2c(=O)c(C(=O)O)cn(C3CC3)c12 (stereo unspecified)	-12	-55*	24	-68	-12	2
SMILES	TWEAK Fn14 block	HSF1 inh	TROY NFkB inh	HSF-1 act	LGR2 inh	LMP1 NFkB inh
CCCC#Cc1ccc2c(c1)O[C@H](CN(C)C(=O)c1ccccn1)[C@H](C)CN([C@@H](C)CO)S2(=O)=O	.	.	.	.	3	.
Cc1ccccc1C(=O)N1CCC2CC1c1cc(Cl)ccc12 (stereo unspecified)	4	.	81*	.	-28	2
CC(=O)C(=Cc1ccc(C(=O)O)cc1)C(C)=O	3	12	12	?	4	-6
C[C@@H]1CN([C@H](C)CO)C(=O)c2cc(NC(=O)Nc3ccc(F)cc3)ccc2O[C@@H](C)CCCCO[C@H]1CN(C)S(C)(=O)=O	.	.	.	.	4	.
Cc1cc(=O)oc2c(C)c(OC(C)C(=O)NCCCN3CCOCC3)ccc12 (stereo unspecified)	16	-69*	2	-76	-4	-4
Cc1cc(C)c2[nH]c(O)c(N=NC(=S)NCC3CCCO3)c2c1 (stereo unspecified)	9	2	-3	1	-1	-1
CC1CCc2nc(N)c(C#N)c(-c3ccncc3)c2C1 (stereo unspecified)	3	-5	-12	6	.	6
Cc1cc(NC(=O)c2ccc3c(c2)C(=O)N(C(C)(C)C)C3=O)no1	-6	0	-20	9	.	-10
CCOC(=O)Cc1cc(=O)c2cc(C)ccc2[nH]1	11	-68*	10	-73	6	10
Nc1c(C(=O)NCC2CCCO2)sc2nc3c(c(-c4ccco4)c12)CC/C3=C\c1ccco1 (stereo unspecified)	89*	.	9	.	.	-6
CNC(=O)COC(=O)c1cc(=O)[nH]c2ccccc12	3	-2	5	15	.	4
CCN1[C@H](C(=O)NCCCN(C)C)[C@@H](CO)[C@@H]2Cn3c(ccc(-c4ccccc4OC)c3=O)[C@@H]21	.	.	.	.	-10	.
O=C(Nc1cccc(-c2cn3ccccc3n2)c1)c1cccc(Cl)c1	33	0	33	-10	.	1
Cc1ccc(S(=O)(=O)N2CCCCC2)cc1NC(=O)Cn1cnnn1	4	9	7	?	-3	-2
CCOC(=O)CSC1=N/C(=C\c2cccnc2)C(=O)N1c1ccc(OC)cc1	-11	-3	7	11	4	56*
CC1CCN(S(=O)(=O)c2ccc3c(c2)C(=NO)c2cc(S(=O)(=O)N4CCC(C)CC4)ccc2-3)CC1	-127	.	-17	.	.	-166
COc1ccc(CN(C)C[C@H]2OCCCC[C@@H](C)Oc3ccc(NS(=O)(=O)c4ccc(C)cc4)cc3C(=O)N([C@H](C)CO)C[C@H]2C)cc1	.	.	.	.	4	.
Cc1nc(-c2ccc(NC(=O)/C=C\C(=O)O)cc2)cs1	20	-39	61*	-47	-32	-5
c1ccc(CN2CCN(c3cnc4ccccc4n3)CC2)cc1	-20	14	-44	38	-36	-14
COc1ccc(NC2=NCC(Cc3ccc(Br)cc3)S2)cc1 (stereo unspecified)	8	9	25	31	-4	66*
CCOC(=O)c1nn(-c2ccc3c(c2)CCN3C(C)=O)cc1O	65*	-2	20	15	46	13
